The source of these data is PubChem BioAssay.

Activity calls are given as the source filed them.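 The calls were made as follows: active = z-score of at least 1.8 in each of two replicates, scored against plate mean and spread of sample wells; inactive = the rest.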

A short description of this experiment: viability rescue of complex I mutant cybrids, primary screen, cell-based, galactose medium, ATP luminescence (AID 1645843).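 Also: positive z means more ATP and so rescue of galactose-driven cybrid death.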 The conditions noted are these: complex I mutant cybrid cells, 72 h, hits give high values.
As for `c1nc(-c2ccc3c(c2)OCCO3)c2sccc2n1`, the z-score was 0.225 (inactive).

Regarding `COc1ccc2nc(Cn3cnc4sc(C)cc4c3=O)[nH]c2c1`, the z-score was 0.395 (inactive).

With `CC(C)C1=NOC(c2nc(C(C)c3ccccc3)no2)C1` (stereo not given), the z-score is -0.83 (inactive).

Regarding `Cc1ccc2c(C(=O)N3CCN(C)C(=O)C3C)cc(-c3cnn(C(C)C)c3)nc2c1` (stereo not given), the z-score is -0.56 (inactive).

As to `CCc1ncc(-c2cc(C(=O)N3CCC(C)(C)C3)c3ccc(F)cc3n2)cn1`, the z-score is -0.56 (inactive).

Turning to `COc1cccc(C(=O)N2CCC(n3cc(-c4ccccn4)nn3)CC2)c1`, the z-score was 0.785 (inactive).

For `c1ccc(C(CCn2ccnc2)NC2CCCCCC2)cc1` (stereo not given), the z-score was -0.47 (inactive).

For `OCC1CCCN(C2CCN(c3ncnc4sccc34)CC2)C1` (stereo not given), the z-score was 1 (inactive).

On to `CCn1ncc(NC(=O)Cn2cc(C)c(-c3ccc(Cl)s3)n2)n1`, for which the z-score was -0.01 (inactive).

In the case of `CCCn1nc(NC(=O)Cn2ccc(-c3ccc(F)cc3)n2)c2ccccc21`, the z-score is -1.28 (inactive).

Turning to `Cc1ccccc1C1CCCN(C(=O)c2cc(C(C)C)no2)C1` (stereo not given), the z-score was 2.95 (active).

Regarding `O=C(C1CCCCCC1)N1CCC(n2cc(-c3ccccc3)nn2)CC1`, the z-score was -0.495 (inactive).

As for `CC1(C(=O)N2CCC(n3cc(C(C)(C)C)nn3)CC2)CCCO1` (stereo not given), the z-score was -0.79 (inactive).

`Cc1ccc(F)cc1-c1cccc(C(=O)c2nccn2C)c1`: the z-score is -0.54 (inactive).

Regarding `Cc1cc(NC(=O)Cn2c(C)nc(Cl)c2Cl)n(C2CCCCC2)n1`, the z-score is -0.41 (inactive).

For the compound `COc1ccccc1-c1noc(C(C)n2cccn2)n1` (stereo not given), the z-score is -0.115 (inactive).

`CCCC(C)c1nc2c(cnn2CC(C)C)[nH]1` (stereo not given): the z-score is 1.06 (inactive).

Turning to `COc1cccc2ccc(-c3ccc(C(=O)N(C)C)cc3)nc12`, the z-score is 1.37 (inactive).

In the case of `CC(C)CN1CCN(Cc2ccco2)C(CCO)C1` (stereo not given), the z-score was -0.595 (inactive).

Regarding `CCCCc1ncc(-c2nc3ccc(C)cc3c(C(=O)N(C)CC)c2C)cn1`, the z-score is -0.54 (inactive).

`Cc1nc(C(=O)N(Cc2cccnc2)Cc2ccc3c(c2)OCO3)cs1`: the z-score was -0.675 (inactive).

For `O=c1c2sccc2ncn1Cc1nc2ccccc2[nH]1`, the z-score is 0.03 (inactive).

With `C=C1C2(C(=O)N3CCC(c4cccc(OC)c4OC)C3)CCC(C2)C1(C)C` (stereo not given), the z-score is 1.19 (inactive).

With `O=C(C1CCCCCC1)N1CCC(Cn2cc(CCO)nn2)CC1`, the z-score was -0.51 (inactive).

Consider `Cc1nsc(NC(=O)N2CCC(C(=O)N3CCCC3)CC2)n1`, for which the z-score was -0.375 (inactive).

For the compound `Cc1cc(N2CCCC(Cn3cc(CN)nn3)C2)nc(-c2ccccc2O)n1` (stereo not given), the z-score was -0.9 (inactive).

For the compound `CCN1CC(Cn2cnc3c(C)c(C)ccc3c2=O)CC1=O` (stereo not given), the z-score was -0.145 (inactive).

Turning to `Cc1cc(NC(=O)Cn2ccc(-c3cccc(F)c3)n2)n(-c2ccccn2)n1`, the z-score is -0.96 (inactive).

As to `CC(C)CN(C)Cc1cn(C2CCN(C3CCCCCC3)CC2)nn1`, the z-score was -0.485 (inactive).

As for `O=C(CC1CCCCCC1)N1CCC(n2cc(C3CC3)nn2)CC1`, the z-score was -0.455 (inactive).

Regarding `Cc1ccc(NC(=O)c2csc(Cc3ccccc3)n2)cn1`, the z-score was -1.08 (inactive).

In the case of `COCCN(C)Cc1ccc(-c2nc(C)c(C)c(=O)[nH]2)cc1`, the z-score was -0.545 (inactive).

`COc1cccc2ccc(N3CCN(Cc4ccccn4)CC3)nc12`: the z-score is -0.51 (inactive).

For the compound `CCCn1cc(-c2ccnc(NCc3cn4cccc(C)c4n3)n2)c(C)n1`, the z-score was -1.07 (inactive).

As for `CCCC(NC(=O)c1ccc[n+]([O-])c1)c1ccccc1` (stereo not given), the z-score is -0.43 (inactive).

Regarding `CCCC[C@@H]1C[C@@H]1C(=O)N1CCC(n2cc(C3CCCCC3)nn2)CC1`, the z-score is 1.86 (inactive).

As for `CC(=O)N1CCC(NCCOc2c(C)cccc2Cl)CC1`, the z-score is -0.35 (inactive).

On to `CCCCC(CC)CN1CCC(n2cc(CNC)nn2)CC1` (stereo not given), for which the z-score is 1 (inactive).

`Cc1cc(CN[C@@H](C)C(N)=O)c(C)s1`: the z-score is 0.04 (inactive).

For the compound `Cc1ccc(C(=O)N2CCNC(=O)C2Cc2ccccc2)c(F)c1` (stereo not given), the z-score was -0.535 (inactive).
